We go through 80 molecules from PubChem BioAssay AID651661 (Broad Institute, 2012).

Each structure is given as a SMILES string. Screen size: about 350,000 compounds; about 2,300 (0.66%) were called active. For the sample, actives were picked, then their nearest neighbours and some compounds at random. A number with no mark means an inactive call.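 How the source made its calls: active means mean inhibition of at least 50% after viability correction, with every replicate also passing that limit; inconclusive means mean reaches 50% but only one of two replicates passes; inactive means the rest.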

The test in a line: EWS/Fli-driven NR0B1 reporter inhibitors, primary screen, A673 cells, NR0B1 luciferase, luminescence, MLPCN library (AID 651661).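 Further: firefly luciferase signal divided by Alamar Blue viability fluorescence both relative to DMSO.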 To be noted: viability-normalised, at 12.6 µM, hits give high values.
Turning to `CC(C)C#Cc1ccc([C@H]2[C@@H](C#N)N(C(=O)CN(C)C)[C@H]2CO)cc1`, the inhibition (as a rule, the change of the read-out against control, counted positive when it falls) is 2.38%.
Under `S=C(c1ccc(-c2ccccc2)o1)N1CCCCC1` stands -59.7%; under `Cc1cccc(NC(=O)C(C)SCc2ccccc2)c1` (stereo not given), -20.7%.
For `CCCC(=O)Nc1ccc2c(c1)C(=O)N(C)[C@H]1CC[C@@H](CC(=O)NCC(F)(F)F)O[C@@H]1CO2`, the inhibition is 3%.
As for `CCOC(=O)c1c(NC(=O)CSc2nccc(=O)[nH]2)sc(C)c1C`, the inhibition is 1.69%.
Under `O=C(C1CCCCC1)N1CC(=O)N2[C@H](CO)[C@@H](c3ccc(-c4ccccc4F)cc3)[C@@H]2C1` stands -0.368%; under `CCOc1ccc(C(=O)NC(=S)Nc2ccc(N3CCOCC3)c(Cl)c2)cc1[N+](=O)[O-]`, 72% (active).
Then `COCC(=O)Nc1ccc2c(c1)C(=O)N(C)C[C@H](OC)[C@@H](C)CN(CCc1ccccc1)[C@@H](C)CO2`, with 2.64%; and `C[C@H]1CN([C@@H](C)CO)C(=O)Cc2cc(NC(=O)CCCCCC(=O)Nc3ccccc3N)ccc2O[C@@H]1CN(C)Cc1ccncc1`, with -9.64%.
Consider `CCS(=O)(=O)Nc1ccc2c(c1)C(=O)N(C)[C@H]1CC[C@H](CC(=O)Nc3ccccc3)O[C@@H]1CO2`, for which the inhibition is -5.08%.
Regarding `CCn1c(C(O)c2cc(OC)ccc2OC)nc2ccccc21` (stereo not given), the inhibition is -24.1%.
Under `C[C@@H]1CN([C@H](C)CO)C(=O)c2cc(NC(=O)C3CCCCC3)ccc2O[C@@H]1CN(C)CC1CCCCC1` stands 1.73%; under `CO[C@@H]1CN(C)C(=O)c2ccc(NC(=O)Nc3c(C)noc3C)cc2OC[C@@H](C)NC[C@H]1C`, 1.67%.
Then `CC(=O)N1[C@H](CO)[C@H](c2ccc(-c3ccccc3)cc2)[C@H]1CNC(=O)NC(C)C`, with 0.423%; and `Cn1cnc(S(=O)(=O)N2CC[C@@H]3[C@H]2c2cc(C#Cc4cccc(F)c4)ccc2N[C@@H]3CO)c1`, with 0.925%; and `COc1ccc2c3c(n(C)c2c1)[C@H](CO)NCC31CCN(C(=O)Nc2ccccc2F)CC1`, with 9.22%.
For the molecule `COC(=O)C[C@@H]1C[C@H]2c3cc(NC(=O)Nc4ccc(F)cc4)ccc3O[C@H]2[C@@H](CO)O1`, the inhibition was 6.58%.
On to `CCn1c(C)c(C)c2cc(C(=O)N3CCN(c4cccc(C)c4C)CC3)ccc21`, for which the inhibition is 5.16%.
Under `COc1ccc2c3c(n(C)c2c1)[C@H](CO)N(Cc1ccc(F)cc1)CC31CN(CC2CCOCC2)C1` stands -3.68%; under `O=C(OC12CC3CC(CC(C3)C1)C2)c1ccc(NCc2cc(O)ccc2O)cc1`, 30.8%.
Then `CCOc1ccc(OCc2ccc(C(=O)N(C)c3ccccc3)o2)cc1`, with -36.4%; and `N#Cc1ccc(-c2ccc([C@H]3[C@H](CO)N4C(=O)CN(C(=O)Cc5ccccc5)C[C@@H]34)cc2)cc1`, with -6.19%.
With `COc1ccc(/C=C2\SC(=S)N(CCCC(=O)NC3CCCC3)C2=O)cc1OC`, the inhibition was 55.1% (active).
In the case of `CO[C@H]1CN(C)C(=O)c2ccc(NS(C)(=O)=O)cc2OC[C@@H](C)N(Cc2ccccc2)C[C@H]1C`, the inhibition was -2.52%.
Then `COc1ccccc1NC(=O)N1CC(=O)N2[C@H](C1)[C@H](c1ccc(C#Cc3ccccc3)cc1)[C@@H]2CO`, with 0.577%.
`COc1cccc(C#Cc2ccc([C@H]3[C@@H](CO)N(C(=O)c4ccccn4)[C@H]3C#N)cc2)c1`: the inhibition is 30.6%.
In the case of `C[C@@H](NC(=O)C[C@H]1C[C@@H]2c3cc(NC(=O)c4ccc5c(c4)OCO5)ccc3O[C@@H]2[C@@H](CO)O1)c1ccccc1`, the inhibition was 2.79%.
With `COc1cccc(NC(=O)C[C@@H]2CC[C@H]3[C@@H](COc4ccc(NC(=O)C5CCC5)cc4C(=O)N3C)O2)c1`, the inhibition was -3.34%.
Consider `CCC(=O)Nc1ccc2c(c1)C(=O)N(C)[C@H]1CC[C@H](CC(=O)NC3Cc4ccccc4C3)O[C@H]1CO2`, for which the inhibition is 4.71%.
Under `Cc1ccccc1S(=O)(=O)N1C[C@@H]2N[C@H](C1)C2c1ccc(-c2cccc(C(=O)N(C)C)c2)cc1` (stereo not given in full) stands -5.91%; under `COc1ccccc1-c1cc(NC(C)=O)c2ncc(-c3ccc(F)cc3)n2c1`, 13.6%; under `Cc1ccc2nc(-c3ccncc3)cc(C(=O)Nc3ccc(OC(F)F)cc3)c2c1`, 54% (active).
Then `C[C@@H]1CCCCO[C@@H](CN(C)Cc2ccc3c(c2)OCO3)[C@@H](C)CN([C@@H](C)CO)C(=O)c2cc(NC(=O)Nc3ccccc3)ccc2O1`, with -8.42%; and `CCOC(=O)CN/C=C(\C#N)c1ccc(F)cc1`, with -7.7%; and `Clc1ccc(Nc2ccc3ccccc3n2)cc1`, with -53.3%.
Then `Cc1cccc(-n2ncc(Cl)c(Cl)c2=O)c1`, with 79.8% (active).
Consider `CC(C)(C)c1ccc(Oc2ccc(N)cc2)cc1`, for which the inhibition was 65.3% (active).
With `CCCN1C[C@@H](C)[C@@H](OC)CN(C)C(=O)c2ccc(NC(=O)c3ccc(F)cc3)cc2OC[C@@H]1C`, the inhibition is -2.15%.
Then `C[C@H](CO)N1C[C@H](C)[C@@H](CN(C)C(=O)NC2CCCCC2)Oc2ccc(NC(=O)c3ccncc3)cc2CC1=O`, with -1.15%.
Under `C[C@H](CO)N1C[C@H](C)[C@H](CN(C)CC2CCCCC2)Oc2ccc(NC(=O)CCCCCC(=O)Nc3ccccc3N)cc2CC1=O` stands 51.8% (active); under `COc1cccc(S(=O)(=O)N[C@H]2CC[C@H](CCN)O[C@H]2CO)c1`, -10.4%; under `C[C@H]1CN([C@@H](C)CO)C(=O)Cc2cc(NS(=O)(=O)c3ccccc3)ccc2O[C@H]1CN(C)Cc1ccc(C(=O)Nc2ccccc2N)cc1`, -7.96%.
For the molecule `CC(=O)Nc1cccc(-c2ccnc3c2CC(C)(C(=O)NCc2ccccc2)O3)c1` (stereo not given), the inhibition was 56.4% (active).
Then `O=C(C[C@@H]1C[C@@H]2c3cc(NS(=O)(=O)c4ccc(F)cc4)ccc3O[C@@H]2[C@@H](CO)O1)N1CCOCC1`, with -1.95%; and `C[C@@H]1CN([C@H](C)CO)C(=O)c2cccc(NS(=O)(=O)c3cn(C)cn3)c2O[C@H]1CN(C)S(=O)(=O)c1ccc(Cl)cc1`, with 1.45%; and `COCC(=O)Nc1ccc2c(c1)OC[C@H](C)N(Cc1ccccc1)C[C@H](C)[C@@H](OC)CN(C)C2=O`, with 20.9%.
Under `CC(C)CC#Cc1ccc2c(c1)O[C@H](CN(C)Cc1ccccc1F)[C@@H](C)CN([C@@H](C)CO)S2(=O)=O` stands -16.5%; under `COc1cccc(C(=O)Nc2ccc3c(c2)C(=O)N(C)C[C@@H](OC)[C@H](C)CN(C(=O)C2CCOCC2)[C@H](C)CO3)c1`, -12.9%.
As for `CN(C)CCN1CCN(c2cc(-c3cccc(Cl)c3)nc3ccnn23)CC1`, the inhibition was 1.41%.
For `O=C(C[C@H]1C[C@H]2c3cc(NC(=O)C4CCC4)ccc3O[C@H]2[C@@H](CO)O1)NCc1ccc(Cl)cc1`, the inhibition was -0.922%.
Consider `COc1cccc(-c2cnc3c(NC(C)=O)cc(-c4cc(F)ccc4OC)cn23)c1`, for which the inhibition was 41.5%.
Then `C[C@@H]1CCCCO[C@H](CN(C)CC2CCCCC2)[C@H](C)CN([C@H](C)CO)C(=O)c2cc(NC(=O)Nc3ccc(F)cc3)ccc2O1`, with -1.9%; and `COc1ccc(OC)c(Cc2cnc3nc(N)nc(N)c3c2C)c1`, with 62.9% (active).
Under `O=C(Cc1ccccn1)N1CC(=O)N2[C@H](CO)[C@H](c3ccc(C#CCC4CCCC4)cc3)[C@@H]2C1` stands -3.29%; under `C[C@H]1CN([C@@H](C)CO)C(=O)Cc2cc(NC(=O)C3CC3)ccc2O[C@H]1CN(C)S(=O)(=O)c1ccc(Cl)cc1`, 52.2% (active); under `CCCC#Cc1ccc([C@H]2[C@H](CO)N3C(=O)CN(C(=O)c4ccc(F)cc4)C[C@@H]23)cc1`, -7.03%.
Take `O=C(c1cnccn1)N1CC(=O)N2[C@H](C1)[C@@H](c1ccc(C#CC3CCCCC3)cc1)[C@@H]2CO`: the inhibition is -6.01%.
Under `CC1(C(=O)NCc2ccco2)Cc2c(-c3ccc4c(c3)OCO4)ccnc2O1` (stereo not given) stands 57.5% (active).
Under `C#CCNc1ccc(C(=O)OCC)cc1` stands -46.2%; under `C[C@H](CO)N1C[C@H](C)[C@H](CN(C)Cc2ccc(C(=O)Nc3ccccc3N)cc2)Oc2ccc(NS(C)(=O)=O)cc2C1=O`, 27%.
Under `COc1cc(/C=C(/NC(=O)c2ccc(Cl)cc2Cl)C(=O)O)cc(OC)c1OC` stands 11.1%; under `COc1ccccc1CNC(=O)C[C@H]1C[C@H]2c3cc(NS(=O)(=O)c4ccc(F)cc4)ccc3O[C@H]2[C@@H](CO)O1`, -1.41%.
`C[C@@H]1CN([C@H](C)CO)C(=O)c2cccc(NC(=O)Nc3ccccc3)c2O[C@@H]1CN(C)C(=O)NC1CCCCC1`: the inhibition is 4.76%.
Under `C=CCn1c(C)cc(C2=NNC(=NCC)SC2)c1C` stands 91.7% (active); under `Cc1cccc(N(C)C(=O)c2cc3c(=O)[nH]c4ccc(C)cc4c3s2)c1`, 65% (active); under `C[C@H]1CN([C@@H](C)CO)C(=O)c2cccc(NS(=O)(=O)c3ccc(F)cc3)c2O[C@@H]1CN(C)C`, 1.9%.
Then `C[C@H]1CN([C@@H](C)CO)C(=O)c2cc(C3=CCCC3)cnc2O[C@@H]1CN(C)Cc1cccnc1`, with -9.75%; and `COc1ccc(NC(=O)C2Cc3c(-c4ccc(Cl)cc4)ccnc3O2)cc1` (stereo not given), with -1.76%.
For the molecule `CCC(=O)N1CC(=O)N2[C@@H](CO)[C@H](c3ccc(C#CC4CCCC4)cc3)[C@@H]2C1`, the inhibition was 56.6% (active).
Under `CCC(=O)N1CC(=O)N2[C@@H](CO)[C@@H](c3ccc(C#CC4CCCC4)cc3)[C@@H]2C1` stands 9.48%.
Regarding `CC(C)OCCCNC(=O)CN1C(=O)/C(=C/c2ccccc2F)Oc2ccccc21`, the inhibition was -9.7%.
Turning to `CC(C)NC(=O)N1[C@H](C#N)[C@H](c2ccc(C#CC3CCCCC3)cc2)[C@H]1CO`, the inhibition was 19.7%.
As to `CCCNC(=O)N1CCC2(CC1)CN(C(=O)c1cccnc1)[C@@H](CO)c1[nH]c3cc(OC)ccc3c12`, the inhibition was -3.43%.
Regarding `N#C[C@@H]1[C@H](c2ccc(C#Cc3cccc(F)c3)cc2)[C@@H](CO)N1C(=O)C1CCCC1`, the inhibition is 59.3% (active).
Under `C[C@@H]1CCCCO[C@H](CN(C)CC2CC2)[C@@H](C)CN([C@H](C)CO)C(=O)c2cc(NC(=O)Nc3ccc(F)cc3)ccc2O1` stands -1.94%; under `Cc1noc(C)c1NC(=O)Nc1ccc2c(c1)CC(=O)N([C@H](C)CO)C[C@@H](C)[C@@H](CN(C)Cc1ccc(C(F)(F)F)cc1)O2`, 7.38%; under `COc1cccc(/C=C2\SC(=S)N(CCCC(=O)N3CCOCC3)C2=O)c1`, -15.9%.
For the molecule `O=C1C=CC(=O)N1c1ccc(N2CCCCC2)cc1`, the inhibition is 70% (active).
Then `O=C(NC[C@H]1CC[C@H]2[C@H](CN2Cc2cccc(Cl)c2)O1)C1CC1`, with 5.25%.
Then `CO[C@H](C(=O)N(C)C[C@@H]1OCc2ccccc2-c2c(n(C)c3ccccc23)C(=O)N([C@@H](C)CO)C[C@H]1C)c1ccccc1`, with 8.3%.
